Source: PubChem BioAssay (NCI)
The panel holds about 83,000 compounds, 20% with a hit somewhere; the sample as a whole holds those more often.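 Single-concentration screen, 48 h exposure, 96-well plates. Endpoint: percent growth. Below 10 = active.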 The source made the active and inactive calls.

How the values were obtained:
Assay in all cases: NCI-60 one-dose screen, 48 h (100 = growth as untreated, 0 = no growth, -100 = all killed)
Details in all cases: 10 µM unless noted
[1] = tested on: NCI-H23 lung
[2] = tested on: NCI-H226 lung
[3] = tested on: NCI-H322M lung
[4] = tested on: HOP-62 NSCLC
[5] = tested on: NCI-H460 lung
[6] = tested on: HOP-92 NSCLC
[7] = tested on: NCI-H522 lung
[8] = tested on: A549/ATCC NSCLC
[9] = tested on: 786-0 renal
[10] = tested on: COLO 205 colon

Measured: growth

COc1ccccc1C(OC(C)=O)OC(C)=O
inactive: [1] 98.7% | [2] 94% | [3] 97.5% | [4] 104% | [5] 107% | [6] 115% | [7] 78% | [8] 79.5% | [9] 97.7% | [10] 110%

Cc1ccn2cc(Cc3cc(=O)oc4c3ccc3ccccc34)c(=O)nc2c1
inactive: [1] 96.6% | [2] 96.6% | [3] 101% | [4] 91.7% | [5] 106% | [6] 98.8% | [7] 75.1% | [8] 89.9% | [9] 95.5% | [10] 102%

COc1cc(NC(C)CCCN2C(=O)c3ccccc3C2=O)c2nc(C)ccc2c1OC (stereo not given)
inactive: [1] 87.9% | [2] 96.4% | [3] 76.2% | [4] 95.1% | [5] 103% | [6] 53.5% | [7] 82% | [8] 94.8% | [9] 97.5% | [10] 99.3%

CC(C)(C)NCC(O)COc1c(Br)c(Br)c(Br)c2c1OC(C)(C)C2 (stereo not given)
inactive: [2] 42.5%
active: [1] -0.995% | [3] -19.3% | [4] -84.9% | [5] -63.7% | [6] -57.7% | [7] -76.8% | [8] -71.9% | [9] -91.6% | [10] -58.3%

O=C1C(Cl)=C(Nc2ccccc2)C(=O)C(Cl)=C1Nc1ccccc1
inactive: [1] 106% | [2] 103% | [3] 120% | [4] 113% | [5] 112% | [6] 101% | [7] 112% | [8] 109% | [9] 109% | [10] 109%

CC(C)(C)OC(=O)NCc1cccc(N=C=S)c1
inactive: [1] 55.3% | [2] 80.6% | [3] 65.7% | [4] 57.8% | [5] 63.8% | [7] 12.8% | [8] 69.2% | [9] 54.9% | [10] 38.5%
active: [6] -0.561%

COc1ccc2c(c1)O/C(=C/c1ccc(OCC(=O)Nc3ccc(S(N)(=O)=O)cc3)cc1)C2=O
inactive: [1] 100% | [2] 86.9% | [3] 97.8% | [4] 104% | [5] 101% | [6] 91.4% | [7] 80.7% | [8] 88.5% | [9] 96.7% | [10] 114%

Nc1nc(Cl)cc(NCCCCNc2cc(Cl)nc(N)n2)n1
inactive: [1] 102% | [2] 109% | [3] 87.1% | [4] 107% | [5] 121% | [6] 74.3% | [7] 83.8% | [8] 108% | [9] 108% | [10] 105%

CC(=O)O[C@@H]1[C@@H](OC(C)=O)[C@H](OC(C)=O)CO[C@H]1Nc1cccc2ccccc12
inactive: [1] 94.8% | [2] 97.2% | [3] 94.4% | [4] 94.1% | [5] 98% | [6] 104% | [7] 68.3% | [8] 102% | [9] 107% | [10] 99.7%
